{"source": "PubChem BioAssay AID1159580", "about": "(chemical genetic matrix, 2015)", "assay": "chemical genetic growth profiling, strain panel (AID 1159580);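 further: tested at 20 µM; growth read once vehicle control cultures reached saturation at 30 °C; 1 = growth at the plate median or of vehicle wells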", "conditions": "growth OD", "note": "Screen size: about 5,500 compounds; about 2,000 (36%) were called active. Roughly 18% stayed inconclusive and do not appear here. The list shows a part of the results. Unmarked numbers belong to inactive results. No stated cut-off is given here; in the data, active means normalized growth mostly below about 0.91 (no sharp cut-off); inconclusive means no clear call, values can overlap the other calls; inactive means mostly above about 0.92."}
{"molecule": "C#C[C@]1(O)CCC2C3CCc4cc(O)ccc4C3CC[C@@]21C", "note": "(stereo partly drawn)", "values": [{"measurement": "normalized growth", "setting": "S. cerevisiae deletion strains, locus YJR043C, strain POL32, stronger effect = lower value", "value": 0.927}, {"measurement": "normalized growth", "setting": "S. cerevisiae deletion strains, locus YJR066W, strain TOR1, stronger effect = lower value", "value": "0.81 (active)"}, {"measurement": "normalized growth", "setting": "S. cerevisiae deletion strains, locus YKL009W, strain mrt4, stronger effect = lower value", "value": "0.827 (active)"}, {"measurement": "normalized growth", "setting": "S. cerevisiae deletion strains, locus YKL068W, stronger effect = lower value", "value": 1.03}, {"measurement": "normalized growth", "setting": "S. cerevisiae deletion strains, locus YKL085W, strain MDH1 (second series), stronger effect = lower value", "value": 1.01}, {"measurement": "normalized growth", "setting": "S. cerevisiae deletion strains, locus YKL085W, strain MDH1, stronger effect = lower value", "value": 1.01}, {"measurement": "normalized growth", "setting": "S. cerevisiae deletion strains, locus YKL160W, strain elf1, stronger effect = lower value", "value": 0.996}, {"measurement": "normalized growth", "setting": "S. cerevisiae deletion strains, locus YKR001C, strain vps1, stronger effect = lower value", "value": 0.959}, {"measurement": "normalized growth", "setting": "S. cerevisiae deletion strains, locus YKR026C, strain gcn3, stronger effect = lower value", "value": 1.05}, {"measurement": "normalized growth", "setting": "S. cerevisiae deletion strains, locus YKR091W, strain srl3, stronger effect = lower value", "value": 1.02}, {"measurement": "normalized growth", "setting": "S. cerevisiae deletion strains, locus YLL001W, strain dnm1, stronger effect = lower value", "value": 1.05}, {"measurement": "normalized growth", "setting": "S. cerevisiae deletion strains, locus YLL026W, stronger effect = lower value", "value": 1.01}, {"measurement": "normalized growth", "setting": "S. cerevisiae deletion strains, locus YLL041C, strain sdh2, stronger effect = lower value", "value": 1.03}, {"measurement": "normalized growth", "setting": "S. cerevisiae deletion strains, locus YLR027C, strain aat2, stronger effect = lower value", "value": 0.938}, {"measurement": "normalized growth", "setting": "S. cerevisiae deletion strains, locus YLR039C, strain RIC1, stronger effect = lower value", "value": 0.766}, {"measurement": "normalized growth", "setting": "S. cerevisiae deletion strains, locus YLR058C, strain SHM2, stronger effect = lower value", "value": 0.995}, {"measurement": "normalized growth", "setting": "S. cerevisiae deletion strains, locus YLR102C, strain apc9, stronger effect = lower value", "value": 1.03}, {"measurement": "normalized growth", "setting": "S. cerevisiae deletion strains, locus YLR113W, strain HOG1, stronger effect = lower value", "value": 1.05}, {"measurement": "normalized growth", "setting": "S. cerevisiae deletion strains, locus YLR221C, strain rsa3, stronger effect = lower value", "value": 0.965}, {"measurement": "normalized growth", "setting": "S. cerevisiae deletion strains, locus YLR258W, strain gsy2, stronger effect = lower value", "value": 0.982}, {"measurement": "normalized growth", "setting": "S. cerevisiae deletion strains, locus YLR262C, strain YPT6 (second series), stronger effect = lower value", "value": "0.735 (active)"}, {"measurement": "normalized growth", "setting": "S. cerevisiae deletion strains, locus YLR262C, strain YPT6, stronger effect = lower value", "value": 0.683}, {"measurement": "normalized growth", "setting": "S. cerevisiae deletion strains, locus YLR268W, strain sec22, stronger effect = lower value", "value": 0.91}, {"measurement": "normalized growth", "setting": "S. cerevisiae deletion strains, locus YLR320W, strain mms22, stronger effect = lower value", "value": 0.898}, {"measurement": "normalized growth", "setting": "S. cerevisiae deletion strains, locus YLR330W, strain CHS5, stronger effect = lower value", "value": 1.01}, {"measurement": "normalized growth", "setting": "S. cerevisiae deletion strains, locus YLR342W, strain FKS1 (second series), stronger effect = lower value", "value": "0.724 (active)"}, {"measurement": "normalized growth", "setting": "S. cerevisiae deletion strains, locus YLR342W, strain FKS1, stronger effect = lower value", "value": 0.983}, {"measurement": "normalized growth", "setting": "S. cerevisiae deletion strains, locus YLR357W, strain rsc2, stronger effect = lower value", "value": 1.1}, {"measurement": "normalized growth", "setting": "S. cerevisiae deletion strains, locus YLR370C, strain arc18, stronger effect = lower value", "value": 1.03}, {"measurement": "normalized growth", "setting": "S. cerevisiae deletion strains, locus YLR371W, strain rom2, stronger effect = lower value", "value": 1.03}, {"measurement": "normalized growth", "setting": "S. cerevisiae deletion strains, locus YLR384C, strain iki3, stronger effect = lower value", "value": 1.04}, {"measurement": "normalized growth", "setting": "S. cerevisiae deletion strains, locus YLR418C, strain cdc73, stronger effect = lower value", "value": "0.791 (active)"}, {"measurement": "normalized growth", "setting": "S. cerevisiae deletion strains, locus YML016C, strain PPZ1, stronger effect = lower value", "value": 1.03}, {"measurement": "normalized growth", "setting": "S. cerevisiae deletion strains, locus YML032C, strain rad52, stronger effect = lower value", "value": 0.913}, {"measurement": "normalized growth", "setting": "S. cerevisiae deletion strains, locus YML120C, strain ndi1, stronger effect = lower value", "value": 0.985}, {"measurement": "normalized growth", "setting": "S. cerevisiae deletion strains, locus YML124C, strain tub3, stronger effect = lower value", "value": 1.03}, {"measurement": "normalized growth", "setting": "S. cerevisiae deletion strains, locus YMR058W, strain fet3, stronger effect = lower value", "value": 0.947}, {"measurement": "normalized growth", "setting": "S. cerevisiae deletion strains, locus YMR078C, strain ctf18, stronger effect = lower value", "value": 1.02}, {"measurement": "normalized growth", "setting": "S. cerevisiae deletion strains, locus YMR125W, strain sto1, stronger effect = lower value", "value": "1.13 [resistant] (active)"}, {"measurement": "normalized growth", "setting": "S. cerevisiae deletion strains, locus YMR129W, stronger effect = lower value", "value": 1.02}, {"measurement": "normalized growth", "setting": "S. cerevisiae deletion strains, locus YMR205C, strain PFK2, stronger effect = lower value", "value": 0.995}, {"measurement": "normalized growth", "setting": "S. cerevisiae deletion strains, locus YMR223W, strain ubp8, stronger effect = lower value", "value": 0.948}, {"measurement": "normalized growth", "setting": "S. cerevisiae deletion strains, locus YMR231W, strain pep5, stronger effect = lower value", "value": 1.02}, {"measurement": "normalized growth", "setting": "S. cerevisiae deletion strains, locus YMR307W, strain GAS1, stronger effect = lower value", "value": 0.681}, {"measurement": "normalized growth", "setting": "S. cerevisiae deletion strains, locus YNL067W, strain RPL9B, stronger effect = lower value", "value": 0.9}, {"measurement": "normalized growth", "setting": "S. cerevisiae deletion strains, locus YNL071W, strain lat1, stronger effect = lower value", "value": 0.97}, {"measurement": "normalized growth", "setting": "S. cerevisiae deletion strains, locus YNL183C, strain NPR1, stronger effect = lower value", "value": 0.91}, {"measurement": "normalized growth", "setting": "S. cerevisiae deletion strains, locus YNL209W, strain ssb2, stronger effect = lower value", "value": 1.02}, {"measurement": "normalized growth", "setting": "S. cerevisiae deletion strains, locus YNL233W, strain BNI4, stronger effect = lower value", "value": 0.928}, {"measurement": "normalized growth", "setting": "S. cerevisiae deletion strains, locus YNL248C, strain rpa49, stronger effect = lower value", "value": 0.955}, {"measurement": "normalized growth", "setting": "S. cerevisiae deletion strains, locus YNL250W, strain rad50, stronger effect = lower value", "value": 0.989}, {"measurement": "normalized growth", "setting": "S. cerevisiae deletion strains, locus YNL271C, strain bni1, stronger effect = lower value", "value": 0.968}, {"measurement": "normalized growth", "setting": "S. cerevisiae deletion strains, locus YNL298W, strain CLA4, stronger effect = lower value", "value": 0.909}, {"measurement": "normalized growth", "setting": "S. cerevisiae deletion strains, locus YNL307C, strain MCK1, stronger effect = lower value", "value": "0.813 (active)"}, {"measurement": "normalized growth", "setting": "S. cerevisiae deletion strains, locus YNL322C, strain KRE1 (second series), stronger effect = lower value", "value": 1.03}, {"measurement": "normalized growth", "setting": "S. cerevisiae deletion strains, locus YNL322C, strain KRE1, stronger effect = lower value", "value": 1.01}, {"measurement": "normalized growth", "setting": "S. cerevisiae deletion strains, locus YNR049C, strain mso1, stronger effect = lower value", "value": 1.04}, {"measurement": "normalized growth", "setting": "S. cerevisiae deletion strains, locus YNR052C, strain pop2, stronger effect = lower value", "value": 0.965}, {"measurement": "normalized growth", "setting": "S. cerevisiae deletion strains, locus YOL006C, strain TOP1, stronger effect = lower value", "value": 0.726}, {"measurement": "normalized growth", "setting": "S. cerevisiae deletion strains, locus YOL012C, strain htz1", "value": 2.07}, {"measurement": "normalized growth", "setting": "S. cerevisiae deletion strains, locus YOL147C, strain pex11, stronger effect = lower value", "value": 1.02}, {"measurement": "normalized growth", "setting": "S. cerevisiae deletion strains, locus YOR001W, strain rrp6, stronger effect = lower value", "value": 0.939}, {"measurement": "normalized growth", "setting": "S. cerevisiae deletion strains, locus YOR061W, strain CKA2, stronger effect = lower value", "value": 1.01}, {"measurement": "normalized growth", "setting": "S. cerevisiae deletion strains, locus YOR069W, strain VPS5, stronger effect = lower value", "value": 1.02}, {"measurement": "normalized growth", "setting": "S. cerevisiae deletion strains, locus YOR070C, strain gyp1, stronger effect = lower value", "value": 0.987}, {"measurement": "normalized growth", "setting": "S. cerevisiae deletion strains, locus YOR080W, strain dia2, stronger effect = lower value", "value": 1.01}, {"measurement": "normalized growth", "setting": "S. cerevisiae deletion strains, locus YOR083W, strain WHI5, stronger effect = lower value", "value": 0.974}, {"measurement": "normalized growth", "setting": "S. cerevisiae deletion strains, locus YOR106W, strain vam3, stronger effect = lower value", "value": 0.938}, {"measurement": "normalized growth", "setting": "S. cerevisiae deletion strains, locus YOR136W, strain idh2, stronger effect = lower value", "value": 1.01}, {"measurement": "normalized growth", "setting": "S. cerevisiae deletion strains, locus YOR144C, strain elg1, stronger effect = lower value", "value": 0.998}, {"measurement": "normalized growth", "setting": "S. cerevisiae deletion strains, locus YOR184W, strain ser1, stronger effect = lower value", "value": "0.624 (active)"}, {"measurement": "normalized growth", "setting": "S. cerevisiae deletion strains, locus YOR231W, strain MKK1, stronger effect = lower value", "value": 0.95}, {"measurement": "normalized growth", "setting": "S. cerevisiae deletion strains, locus YOR265W, strain rbl2, stronger effect = lower value", "value": 1.03}, {"measurement": "normalized growth", "setting": "S. cerevisiae deletion strains, locus YOR270C, strain vph1, stronger effect = lower value", "value": 0.905}, {"measurement": "normalized growth", "setting": "S. cerevisiae deletion strains, locus YOR290C, strain snf2, stronger effect = lower value", "value": 0.908}, {"measurement": "normalized growth", "setting": "S. cerevisiae deletion strains, locus YOR316C, strain cot1, stronger effect = lower value", "value": 1.04}, {"measurement": "normalized growth", "setting": "S. cerevisiae deletion strains, locus YPL051W, strain arl3, stronger effect = lower value", "value": "0.91 (active)"}, {"measurement": "normalized growth", "setting": "S. cerevisiae deletion strains, locus YPL078C, strain atp4, stronger effect = lower value", "value": 0.915}, {"measurement": "normalized growth", "setting": "S. cerevisiae deletion strains, locus YPL106C, strain sse1, stronger effect = lower value", "value": 1.14}, {"measurement": "normalized growth", "setting": "S. cerevisiae deletion strains, locus YPL240C, strain hsp82, stronger effect = lower value", "value": 1.02}, {"measurement": "normalized growth", "setting": "S. cerevisiae deletion strains, locus YPL241C, strain CIN2, stronger effect = lower value", "value": 1.03}, {"measurement": "normalized growth", "setting": "S. cerevisiae deletion strains, locus YPL256C, strain CLN2, stronger effect = lower value", "value": 1.03}, {"measurement": "normalized growth", "setting": "S. cerevisiae deletion strains, locus YPR119W, strain clb2, stronger effect = lower value", "value": 1.04}, {"measurement": "normalized growth", "setting": "S. cerevisiae deletion strains, locus YPR141C, strain kar3, stronger effect = lower value", "value": 1.04}, {"measurement": "normalized growth", "setting": "S. cerevisiae deletion strains, locus YPR163C, strain tif3, stronger effect = lower value", "value": 0.934}, {"measurement": "normalized growth", "setting": "S. cerevisiae deletion strains, locus YPR167C, strain met16, stronger effect = lower value", "value": 1.01}, {"measurement": "normalized growth", "setting": "S. cerevisiae deletion strains, strain wtn01, stronger effect = lower value", "value": 0.906}, {"measurement": "normalized growth", "setting": "S. cerevisiae strains, strain wild type, stronger effect = lower value", "value": 0.999}]}
